# Compound activity from PubChem.
# This is a sample that favours compounds with a hit; in the whole collection about 6% have one here.
# Sfp inh: inhibitors of Bacillus subtilis Sfp phosphopantetheinyl transferase. actives 3.5% (n = 310,000). Biochemical Sfp PPTase activity, qHTS. Potency, µM, usual class: inhibitors;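 further: the enzyme is Sfp with the accession as filed and its product quenches rhodamine fluorescence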
#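 Sfp 15 nM + cpd, 15 min RT; start w/ rhodamine-CoA 5 uM, BHQ-2-YbbR 12.5 uM (final); 50 mM Hepes pH 7.6, 10 mM MgCl2, 0.01% NP-40, 0.01% BSA; read 525/598 nm at 0 and 30 min.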
# Tau FP inhib: tau fibrillization inhibition (FP) | P10636 | K18 P301L tau heparin fibrillization, Alexa594 FP, 6 h | Potency, µM (titrated, usually from 57.7 µM), usual class: inhibitors | actives 0.39% (n = 280,000) | AID 1468; further: nearly all actives have a fitted effect of over 55% in size
# Target sequence (P10636 561-689 P618L limits assumed): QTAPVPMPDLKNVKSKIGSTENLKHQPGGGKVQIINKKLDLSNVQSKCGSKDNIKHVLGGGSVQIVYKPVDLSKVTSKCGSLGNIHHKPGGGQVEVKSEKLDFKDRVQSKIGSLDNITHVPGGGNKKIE
#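 K18 P301L tau (15 uM unlabeled/0.24 uM Alexa 594-labeled, final) + compound + heparin 20 uM final; 100 mM NaOAc pH 7; 6 hr 37 C; ThT 30 uM final added, 1 hr RT; FP ex 555/em 632 nm.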
# Tau fluor counter: counter-screen for tau fibril formation inhibitors | tau K18 P301L Alexa594 fluorescence, heparin fibrillization | Potency, µM (doses to about 57.7 µM) | actives 0.93% (n = 280,000) | AID 1463; further: nearly all actives have a fitted effect of over 55% in size
#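 Human K18 P301L tau (15 uM unlabeled plus 0.24 uM Alexa 594-labeled, final) in 100 mM sodium acetate pH 7 was mixed with compound and 20 uM heparin and incubated 6 hr at 37 C.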
# VDR inhibitor: blocks the human vitamin D receptor; P11473; VDR-SRC2-3 peptide fluorescence polarization, 2 h; Potency, µM, hits mostly inhibitors; actives 0.93% (n = 400,000)
#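 After 23 nl compound addition and a short centrifugation, plates sat for 2 hours at ambient temperature; polarization of fluorescence then indicated loss of VDR binding to peptide SRC2-3.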
# PLK1 PBD block: PLK1 (human) polo-box domain binding inhibition; actives 2.8% (n = 360,000); Potency, µM, usual class: inhibitors; Plk1 PBD binding of FITC phosphopeptide, fluorescence polarization; AID 720504; further: series mostly up to about 57 µM; nearly all actives have a fitted effect of over 65% in size
# Target sequence (P53350 whole entry, looked up, the tested form may be a part): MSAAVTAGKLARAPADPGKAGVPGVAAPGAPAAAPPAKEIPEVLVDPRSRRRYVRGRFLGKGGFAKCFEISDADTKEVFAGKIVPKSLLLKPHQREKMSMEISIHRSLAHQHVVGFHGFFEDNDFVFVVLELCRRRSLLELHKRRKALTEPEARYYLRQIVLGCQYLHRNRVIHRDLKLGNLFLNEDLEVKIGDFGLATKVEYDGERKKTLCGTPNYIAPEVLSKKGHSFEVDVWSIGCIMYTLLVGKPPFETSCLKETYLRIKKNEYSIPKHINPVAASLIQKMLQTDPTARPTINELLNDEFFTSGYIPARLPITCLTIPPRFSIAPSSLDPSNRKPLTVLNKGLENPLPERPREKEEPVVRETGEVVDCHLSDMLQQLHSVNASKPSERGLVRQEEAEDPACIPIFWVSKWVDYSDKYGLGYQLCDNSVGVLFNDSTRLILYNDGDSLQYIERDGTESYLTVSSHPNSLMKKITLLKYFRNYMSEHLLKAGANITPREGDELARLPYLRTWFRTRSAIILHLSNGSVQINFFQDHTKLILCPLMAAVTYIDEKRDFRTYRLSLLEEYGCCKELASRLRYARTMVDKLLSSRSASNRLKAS
# Tau ThT inhib: inhibitors of human tau fibril formation, thioflavin T binding. Potency, µM (doses to about 57.4 µM), actives largely listed as inhibitors. recombinant tau K18 P301L (four-repeat tau fragment), heparin-induced fibrillization, ThT fluorescence. P10636. AID 1460. actives 2.1% (n = 270,000); further: nearly all actives have a fitted effect of over 55% in size
#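 Heparin-induced (20 uM) aggregation of recombinant human K18 P301L tau, 15 uM unlabeled with 0.24 uM labeled, pH 7 acetate buffer, 6 hr at 37 C with compound. Fibrils quantified by 30 uM ThT fluorescence after 1 hr ambient incubation.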
# Numbers stand for hits; i = inactive; ? = inconclusive; nt = not tested or not shown; [ ] = dose if it differs, or a comment. The call rests on the fitted dose curve; in most records, active means well fitted curve in the direction sought with a large enough effect; inconclusive means small, poorly fitted or top-dose-only effect, or another doubt; inactive means no such curve, though single readings can be large; an effect the other way counts as inactive or inconclusive.
SMILES,Sfp inh,Tau FP inhib,Tau fluor counter,VDR inhibitor,PLK1 PBD block,Tau ThT inhib
COc1cccc(CCC(=O)N(C)C2CCCN(Cc3ccccc3F)C2)c1 (stereo not given),i,nt,nt,i,i,nt
CC1CC(=O)N(CCc2ccccc2)C(=O)C1,nt,nt,nt,i,i,nt
CC(=O)[C@@H]1[C@@H]2C(=O)N(c3ccccc3F)C(=O)[C@@H]2[C@H]2c3ccccc3C=NN12,i,i,i,i,i,?
O=C(Nc1cccc2ccccc12)c1ccc2sc([C@@H]3O[C@H](CO)[C@H](O)[C@H](O)[C@H]3O)nc2c1,nt,nt,nt,nt,i,nt
COCCNc1ccnc(-c2c(C)noc2C)n1,i,i,i,i,nt,i
Cc1ccc(NC(=O)c2cccc3cccnc23)cc1,i,nt,nt,i,i,nt
COc1cccc(NC(=O)C(NCCC(C)C)c2ccccc2)c1 (stereo not given),i,i,i,i,i,i
COc1cc(/C=C2\SC(=O)N(c3ccc(Cl)cc3)C2=O)cc([N+](=O)[O-])c1O,i,i,?,i,?,18µM
Nc1sc2c(c1C(=O)NCCc1ccccc1)CCC2,?,?,i,?,?,?
COc1cccc(NC=C2C(=O)OC3(CCCCC3)OC2=O)c1,i,i,i,i,i,i
CC(C)CC(=O)N1CCC(N2CCN(c3ccccc3)CC2)CC1,i,i,i,?,29.9µM,i
CC(C)=NO[C@@H](C)CN1CCCCc2nc(C)c(C)cc21,i,i[11.6 µM],i[11.6 µM],nt,nt,i[11.5 µM]
CCOc1ccc(OCc2cccc(C(=O)Nc3ccc(CN4CCCCC4)cc3)c2)cc1,13µM,i,i,i,i,i
CC(=O)c1sc(N/N=C2\CC3CCC2(C)C3(C)C)nc1C (stereo not given),28.2µM,i[2.34 µM],i,i,?,i
CO[C@@H]1CN(C)C(=O)c2cc(NC(=O)NC3CCCCC3)ccc2OC[C@@H](C)N(CC2CCOCC2)C[C@@H]1C,nt,nt,nt,nt,i,nt
COc1ccc(OC)c(NC(=O)Cn2c(CCC(=O)O)ccc2-c2cccs2)c1,i,i,i,i,i,i
Cc1ccc(C2NCCS2)cc1 (stereo not given),i,?,i,i,i,22µM
CC(C)(C)c1ccc(-c2nc3[nH]c(=O)cc(NC(=O)c4ccco4)n3n2)cc1,40µM,nt,nt,i,24µM,nt
Cc1ccc(F)c(NC(=O)/C(C#N)=C(\O)c2ccc(C(C)(C)C)cc2)c1,i,i,i,?,29.9µM,?
COc1ccccc1Cc1c(-c2ccc(OC)c(OC)c2)nc2c(Cl)cc(C(F)(F)F)cn12,nt,nt,nt,nt,i,nt
COC(=O)CSc1nc(N2CCCCC2)c2c(c1C#N)CCCC2,?,i,i,i,24µM,?
O=C1N/C(=C/c2ccco2)C(=O)N1Cc1ccccc1F,50µM,i,i,i,i,?
CN(c1nnc(NC(=O)Nc2ccc(Br)cc2)s1)C1CCCCC1,nt,i,i,i,nt,i
COc1ccc(CNC(=O)Cn2nnc(-c3ccc(C(F)(F)F)cc3)n2)cc1,nt,i,i,i,nt,i
COC(C(=O)C(O)C(C)O)C1Cc2cc3cc(OC4CC(OC5CC(O)C(O)C(C)O5)C(O)C(C)O4)c(C)c(O)c3c(O)c2C(=O)C1OC1CC(OC2CC(OC3CC(C)(O)C(O)C(C)O3)C(O)C(C)O2)C(O)C(C)O1 (stereo not given),i,nt,nt,?,nt,nt
SMILES,Sfp inh,Tau FP inhib,Tau fluor counter,VDR inhibitor,PLK1 PBD block,Tau ThT inhib
CCCCOc1cccc(C(=O)N(Cc2ccc(N(C)C)cc2)C2CCS(=O)(=O)C2)c1 (stereo not given),nt,i,i,i,nt,i
Cc1cc(Cl)ccc1C(=O)C1CCCN(C(=O)c2cccc(N3CCCC3=O)c2)C1 (stereo not given),i,nt,nt,?,24µM,nt
O=C(O)CCC/C=C\C/C=C\C=C\[C@@H](O)C/C=C\CCCCCO,i,i,i,i,nt,i
Cc1cc(C(=O)CCl)c(C)n1CCc1ccc(Cl)cc1,i,i,i,17.8µM,?,?
CN=C1C([N+](=O)[O-])=CC=C2C1=NC1(CCCCC1)N2O,8.91µM,i,i,i,i,i
CCOc1ccc(-c2cccc(NS(=O)(=O)c3ccccc3C(F)(F)F)c2)nn1,nt,i,i,i,nt,i
CN1CCc2c(sc(N)c2C(N)=O)C1,56µM,?,i,i,?,?
CN(CC(=O)Nc1n[nH]c(=S)s1)S(=O)(=O)c1cccc2cccnc12,39.8µM,nt,nt,i,29.9µM,nt
Cc1ccc(-c2nc3ncccn3c2NC2CCCC2)o1,i,i,i,i,i,?
NC(=O)/C(=N\OC(=O)c1ccco1)c1nc(-c2ccc(Br)cc2)cs1,i,i,i,i,5.3µM,?
Cc1ccc(S(=O)(=O)N2CCOCC2)cc1NC(=O)COc1ccc(C(=O)c2ccccc2)cc1,nt,nt,nt,89µM,i,nt
Cc1c(C(C)(C)C)c(C=S)n2ccccc12,50.1µM,i,i,i,?,?
CC(=O)Nc1cc(-c2ccc(C(=O)N3CCOCC3)cc2)cn2c(-c3ccc(S(C)(=O)=O)cc3)cnc12,nt,nt,nt,nt,i,nt
COc1ccc(NC(=O)c2ccccc2NS(=O)(=O)c2ccc(C)cc2)c([N+](=O)[O-])c1,i,i,?,i,i,?
COc1ccc(-c2nc(CSCC(=O)NCCc3ccc(OC)c(OC)c3)c(C)o2)cc1,nt,i,i,i,nt,?
COc1ccccc1Nc1c2c(nc3ccc(NC(=O)/C=C/c4cccc(OC)c4OC)cc13)CCCC2,nt,i,?,i,nt,14µM
O=C(CSc1nc2[nH]c(=O)cc(O)c2s1)Nc1nncs1,nt,nt,nt,i,30µM,nt
COc1ccc(C(=O)N/C(=C\c2cn(S(=O)(=O)N(C)C)c3ccccc23)C(=O)N2CCCC2)cc1,nt,nt,nt,nt,i,nt
COc1cccc(-c2nnc3sc(-c4ccccn4)nn23)c1,i,i,i,i,27µM,?
O=C(Cn1ncc2c3ccccc3n(Cc3cccc(Cl)c3)c2c1=O)NCc1cccs1,nt,i,i,i,nt,i
Nc1nc(N)c(S(=O)(=O)c2ccccc2)c(Nc2ccc(Br)cc2)n1,nt,32µM,?,i,nt,i
Cc1[nH][nH]c(=O)c1N=Nc1ccc(S(N)(=O)=O)cc1,nt,nt,nt,i,i,nt
Cc1cc(N2CCCCC2)nc2ccc(NC(=O)/C=C/c3ccccc3Cl)cc12,nt,i,10µM[quencher],i,nt,4.5µM
Cc1cc(C(=O)OCC(=O)NC2CCCC2)c2ccccc2n1,nt,nt,nt,i,i,nt
O=S(=O)(Cc1ccccc1)c1nnnn1-c1ccccc1,i,i,i,35.5µM,nt,?
CC(=O)N/N=C/c1cc(C(C)C)cc(/C=N/NC(C)=O)c1O,i,i,i[2.34 µM],i,21µM,i
CC(C)c1onc(C(=O)Nc2sc3c(c2C#N)CCC3)c1[N+](=O)[O-],56.2µM,i,i,i,?,?
Cc1cccc(NC(=S)N/N=C/C(C)c2ccccc2)c1C (stereo not given),79µM,i,i,i,?,?
CCOC(=O)c1c(C)oc2ncnc(N3CCN(c4cccc(Cl)c4)CC3)c12,nt,i,i,i,nt,?
O=C(CN1C(=O)/C(=C\c2cccc(Br)c2)Oc2ccccc21)NCCCN1CCOCC1,i,nt,nt,i,27µM,nt
